Assay results taken from paper PMC5540273 (PLoS ONE, 2017).

Columns and labels:
Conditions in all cases: concentration: 1 μM, replicates: in singlicate; n = 1
RIPK5 = tested on: RIPK5
ROCK1 = tested on: ROCK1
ROCK2 = tested on: ROCK2
ROS1 = tested on: ROS1
[1] = tested on: RPS6KA4(Kin.Dom.1-N-terminal)
[2] = tested on: RPS6KA4(Kin.Dom.2-C-terminal)
[3] = tested on: RPS6KA5(Kin.Dom.1-N-terminal)
[4] = tested on: RPS6KA5(Kin.Dom.2-C-terminal)
[5] = tested on: T1, RSK1(Kin.Dom.1-N-terminal)
T1 construct: gene RPS6KA1

[6] = tested on: T2, RSK1(Kin.Dom.2-C-terminal)
T2 construct: gene RPS6KA1

[7] = tested on: T3, RSK2(Kin.Dom.1-N-terminal)
T3 construct: gene RPS6KA3

[8] = tested on: T4, RSK2(Kin.Dom.2-C-terminal)
T4 construct: gene RPS6KA3

[9] = tested on: T5, RSK3(Kin.Dom.1-N-terminal)
T5 construct: gene RPS6KA2

[10] = tested on: T6, RSK3(Kin.Dom.2-C-terminal)
T6 construct: gene RPS6KA2

[11] = tested on: T7, RSK4(Kin.Dom.1-N-terminal)
T7 construct: gene RPS6KA6

[12] = tested on: T8, RSK4(Kin.Dom.2-C-terminal)
T8 construct: gene RPS6KA6

S6K1 = tested on: S6K1
SBK1 = tested on: SBK1
SGK2 = tested on: SGK2
SGK3 = tested on: SGK3
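Further: KINOMEscan kinase panel screen.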

Compound	%Inh (RIPK5) [%]	%Inh (ROCK1) [%]	%Inh (ROCK2) [%]	%Inh (ROS1) [%]	%Inh [1] [%]	%Inh [2] [%]	%Inh [3] [%]	%Inh [4] [%]	%Inh [5] [%]	%Inh [6] [%]	%Inh [7] [%]	%Inh [8] [%]	%Inh [9] [%]	%Inh [10] [%]	%Inh [11] [%]	%Inh [12] [%]	%Inh (S6K1) [%]	%Inh (SBK1) [%]	%Inh (SGK2) [%]	%Inh (SGK3) [%]
COc1cc2c(cc1OC[C@@H](O)CO)ncc1c3ccc(C#N)cc3[nH]c21	7	91.1	96.9	0	0	9	0	26	33	17	80	0	11	11	88	18	40	71	0	38
Nc1nc(-c2ccc3c(N)n[nH]c3c2)cc(N2CCCC2)n1 [GSK2227430]	0	2	0	0	0	0	10	0	9	0	0	0	20	17	0	0	0	8	0	8
Cc1cn2c(=O)cc(N3CCOCC3)nc2n1Cc1cccc(Cl)c1Cl [GSK2334006]	0	33	30	15	27	0	24	6	0	5	12	25	16	0	15	13	3	0	0	0
[2H]C([2H])(c1cccc(C(F)(F)F)c1C)n1ccn2c(=O)nc(N3CCOCC3)cc12 [GSK2336394]	0	8	0	22	17	0	2	0	5	0	0	18	9	0	0	21	12	24	1	0
CSc1ccc(-c2cc3ncnc(SCC(=O)O)c3s2)cc1	0	0	0	3	0	0	0	0	9	12	0	0	0	20	0	19	0	0	0	6
COc1ccc(COc2cc(-n3cnc4ccccc43)sc2C(N)=O)cc1 [GSK1024304]	0	9	20	0	0	0	3	13	6	0	18	16	17	5	2	23	0	0	10	1
CN1c2ccc(NCc3ccc(F)cc3)cc2-c2c(cnn2C)S1(=O)=O	0	0	0	0	0	0	0	0	0	20	23	31	10	22	0	98.7	10	0	18	4
CCc1ccnc(/C=C/c2n[nH]c3cc(Sc4ccccc4C(=O)NC)ccc23)c1	0	0	0	19	0	0	0	0	0	3	8	0	13	6	18	12	6	16	0	24
N#Cc1ccc(-c2cc(-c3c[nH]nc3-c3ccccn3)ccn2)cc1 [GW693028]	0	28	3	0	5	0	19	10	13	0	0	24	0	0	0	28	4	4	0	0
CN(C1=C(c2ccccc2)C(=O)NC1=O)c1ccccc1 [SB-334860]	15	0	0	4	10	0	7	12	4	13	4	23	14	0	0	8	2	2	0	16
NS(=O)(=O)CCc1cccc(Nc2nccc(-c3c(-c4cccc(NC(=O)c5c(F)cccc5F)c4)nn4ccccc34)n2)c1 [GSK336735]	10	24	0	79	53	0	63	6	100	0	15	0	45	0	0	2	20	27	0	3
N#Cc1c(N2CCOCC2)sc(-c2ccn[nH]2)c1-c1ccc(Cl)cc1	15	11	0	8	0	3	0	7	17	18	9	0	13	2	2	10	7	35	23	8
COc1ccc(CNC(=O)NC2CCN(c3ccnc(Nc4ccc(OC)cc4)n3)C2)cc1 (stereo not drawn) [GSK1379727]	55	40	40	0	0	0	7	0	0	0	7	0	0	0	0	21	2	3	0	0
COc1cc2ncn(-c3cc(OCc4sccc4Cl)c(C(N)=O)s3)c2cc1OC [GSK448459]	0	26	23	6	13	0	5	0	12	0	30	21	10	0	14	20	3	4	0	0
Cn1cc(-c2ccc3c(c2)CCN3C(=O)Cc2ccccc2Cl)c2c(N)ncnc21 [GSK2608885]	13	1	0	86	36	0	32	3	99.2	30	0	23	87	12	0	18	14	25	0	3
